PubChem BioAssay (NCI)
About 83,000 compounds went through this panel and 20% of them were active in at least one assay; those are over-represented in the sample as a whole.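 Activity criterion: percent growth below 10, measured after cells in 96-well plates were exposed to a single compound concentration for 48 hours.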 The source made the active and inactive calls.

Columns and labels:
Assay in all cases: NCI-60 one-dose screen, 48 h (100 = growth as untreated, 0 = no growth, -100 = all killed)
Conditions in all cases: 10 µM unless noted
[1] = system: NCI-H23 lung
[2] = system: NCI-H226 lung
[3] = system: NCI-H322M lung
[4] = system: HOP-62 NSCLC
[5] = system: NCI-H460 lung
[6] = system: HOP-92 NSCLC
[7] = system: NCI-H522 lung
[8] = system: A549/ATCC NSCLC
[9] = system: 786-0 renal
[10] = system: COLO 205 colon
[11] = system: DU-145 prostate
[12] = system: K-562 leukemia
[13] = system: MALME-3M melanoma
[14] = system: MDA-MB-231 breast
[15] = system: RXF 393 renal
[16] = system: SF-268 CNS
[17] = system: SF-295 CNS
[18] = system: SF-539 CNS
[19] = system: UACC-257 melanoma
[20] = system: M14 melanoma

Measured: growth

C1CCC2(CC1)OOCNCOO2
active: [12] -35.4%
inactive: [1] 98.2% | [2] 107% | [3] 97.4% | [4] 103% | [5] 108% | [6] 122% | [7] 89.7% | [8] 102% | [9] 105% | [10] 115% | [11] 111% | [13] 110% | [14] 120% | [15] 116% | [16] 97.3% | [17] 97.4% | [18] 101% | [19] 98.5% | [20] 100%

COC(=O)[C@@H](C)C[C@H](Cc1ccccc1)NC(=O)c1csc([C@@H](C[C@H](C(C)C)N(C)C(=O)[C@H](C)NC(=O)[C@H]2CCCCN2C)OC(C)=O)n1
inactive: [1] 46% | [2] 61% | [3] 40.6% | [4] 32.6% | [5] 12% | [6] 40.4% | [8] 46.6% | [9] 35% | [13] 44.2% | [14] 19.5% | [16] 46.9% | [17] 17% | [19] 45.8%
active: [7] 8.96% | [10] -16.2% | [11] 4.34% | [12] 10% | [15] 8.78% | [18] -2.07% | [20] 5.98%

CC(C)CCC1(CCCl)C(=O)NC(=O)NC1=O
inactive: [1] 99.6% | [2] 96.6% | [3] 101% | [4] 106% | [5] 101% | [6] 91.2% | [7] 104% | [8] 91% | [9] 96.1% | [10] 110% | [11] 107% | [12] 116% | [13] 95.3% | [14] 101% | [15] 98.1% | [16] 109% | [17] 96.2% | [18] 100% | [19] 91.1% | [20] 96.7%

c1cc2c(c3c1CCNC3)OCO2
inactive: [1] 94.8% | [2] 103% | [3] 102% | [4] 96.6% | [5] 114% | [6] 120% | [7] 75.6% | [8] 66% | [9] 96.2% | [10] 112% | [11] 120% | [12] 106% | [13] 94.8% | [14] 100% | [15] 104% | [16] 102% | [17] 96.4% | [18] 105% | [19] 78.5% | [20] 101%

COc1cc2ncnc(Nc3ccc(F)c(Cl)c3)c2cc1OCC(=O)N1CCN(C)CC1
inactive: [1] 98.1% | [2] 102% | [3] 26.6% | [4] 96.9% | [5] 104% | [6] 75.1% | [7] 39.2% | [8] 76.9% | [9] 70.9% | [10] 104% | [11] 62.6% | [12] 82.8% | [13] 96.5% | [14] 94.7% | [15] 88.8% | [16] 73.6% | [17] 92.8% | [18] 98.2% | [19] 104% | [20] 97.5%

Fc1ccc(C2=CCNCC2)cc1
inactive: [1] 50.2% | [2] 86.6% | [3] 111% | [4] 112% | [5] 99.5% | [6] 119% | [7] 63.1% | [8] 113% | [9] 78.8% | [10] 103% | [11] 111% | [12] 108% | [13] 95.5% | [14] 80.7% | [15] 97.7% | [16] 96.8% | [17] 77.8% | [18] 93.4% | [20] 98.9%
active: [19] -21.6%

O=C(CCCCCCC(=O)Nc1ccc(N(CCCl)CCCl)cc1)NO
active: [15] -4.05%
inactive: [1] 29.2% | [2] 59.4% | [3] 69.4% | [4] 23.8% | [5] 14.5% | [6] 17.4% | [7] 23.8% | [8] 27.4% | [9] 22.9% | [10] 29.5% | [11] 29% | [12] 32.6% | [13] 19.2% | [14] 85.8% | [16] 11.6% | [17] 32.7% | [18] 31.1% | [19] 18.6% | [20] 42.5%

C[Se]C(=O)c1ccccc1OC(C)=O
inactive: [1] 53.9% | [3] 91.4% | [4] 48.9% | [5] 37.5% | [6] 38.4% | [7] 63.8% | [8] 59.2% | [9] 79.4% | [10] 111% | [11] 76.9% | [12] 74.8% | [13] 68.7% | [14] 68.3% | [15] 11.7% | [16] 18.3% | [17] 48.6% | [18] 50.3% | [19] 49.1% | [20] 20.8%
active: [2] 6.57%

CC(=O)O[C@H]1C(=O)[C@@]2(C)[C@H]([C@H](OC(=O)c3ccccc3)[C@]3(O)C[C@H](OC(=O)[C@H](OC(=O)OCC4COC(C)(C)O4)[C@@H](NC(=O)c4ccccc4)c4ccccc4)C(C)=C1C3(C)C)[C@]1(OC(C)=O)CO[C@@H]1C[C@@H]2O (stereo not given in full)
inactive: [1] 37.8% | [2] 72.8% | [3] 40.6% | [4] 48.1% | [5] 13.1% | [6] 74% | [7] 38.7% | [8] 30% | [9] 54.2% | [11] 22.9% | [12] 19.8% | [13] 45% | [14] 39.9% | [15] 32.9% | [16] 61.1% | [17] 17.5% | [18] 24.9% | [19] 59.4%
active: [10] 7.19% | [20] -14.7%

[Cl][Hg][c]1cc(Br)cc(Br)c1
active: [7] -30.4% | [12] 6.31% | [15] -18.3%
inactive: [1] 61.8% | [2] 99.9% | [3] 80% | [4] 31.7% | [5] 32.2% | [6] 11.2% | [8] 68% | [9] 26.3% | [10] 91% | [11] 79.3% | [13] 69.8% | [14] 19.8% | [16] 25.6% | [17] 80.2% | [18] 38.9% | [19] 58.5% | [20] 46.1%

COC(=O)CCc1c[nH]c2ccc(N(CCCl)CCCl)cc12
inactive: [1] 31.1% | [2] 79% | [3] 95.1% | [4] 47.5% | [5] 17.4% | [6] 84.4% | [7] 42.3% | [8] 44% | [9] 24.8% | [10] 68.8% | [11] 33.3% | [12] 70.7% | [13] 71% | [14] 121% | [15] 46.8% | [16] 40.6% | [17] 32.9% | [18] 23.2% | [19] 85.9% | [20] 45.4%

O=C(Nc1ccc(O)cc1)C(Cl)(Cl)Cl
inactive: [1] 101% | [2] 101% | [3] 102% | [4] 104% | [5] 105% | [6] 105% | [7] 91.2% | [8] 98.4% | [9] 95.2% | [10] 102% | [11] 108% | [12] 98.2% | [13] 96.8% | [14] 98.4% | [15] 107% | [16] 101% | [17] 99.8% | [18] 93.1% | [19] 90.2% | [20] 91.2%

Nc1ccc(-c2nc3cc(F)ccc3[se]2)cc1F
active: [2] -13.2%
inactive: [1] 33.9% | [3] 72.6% | [4] 51.4% | [5] 11.7% | [6] 66% | [7] 64.2% | [8] 39.9% | [9] 101% | [10] 56.2% | [11] 96.8% | [12] 93% | [13] 102% | [14] 42.3% | [15] 82.6% | [16] 80.8% | [17] 87.6% | [18] 86.9% | [19] 98.1% | [20] 91.8%

C=CC12CCN(CC1)C(C(O)c1ccnc3ccc(OC)cc13)C2 (stereo not given)
inactive: [1] 100% | [2] 89.3% | [3] 93.2% | [4] 97.5% | [5] 89% | [6] 75.2% | [7] 89% | [8] 76.1% | [9] 79% | [11] 107% | [12] 17.6% | [13] 26.2% | [14] 51.2% | [15] 45.9% | [16] 83.7% | [17] 72.3% | [18] 89.8% | [19] 52.4% | [20] 72.3%
active: [10] -91.5%
